Some test systems named below: NCI-H226 lung; NCI-H322M lung; HOP-62 NSCLC; NCI-H460 lung; HOP-92 NSCLC; NCI-H522 lung; A549/ATCC NSCLC; 786-0 renal; COLO 205 colon; DU-145 prostate; K-562 leukemia; MALME-3M melanoma; MDA-MB-231 breast; RXF 393 renal; SF-268 CNS; SF-295 CNS; UACC-257 melanoma; M14 melanoma; SF-539 CNS.
Holding throughout (experiment): NCI-60 one-dose screen, 48 h (100 = growth as untreated, 0 = no growth, -100 = all killed)
Holding throughout (settings): 10 µM unless noted

The panel holds about 83,000 compounds, 20% with a hit somewhere; the sample as a whole holds those more often.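 48-hour exposure, single concentration, 96-well plates; percent growth endpoint where 0 means no net growth. Active: below 10.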 A number with no mark means an inactive call. Activity calls are given as the source filed them.

`COc1ccc(C2=CC(c3cc(OC)c(OC)c(OC)c3)NC(=O)N2)cc1OC` (stereo not given): the growth in the experiment on NCI-H226 lung is 64.3%; in the experiment with NCI-H322M lung, -9.67% (active); in the experiment on HOP-62 NSCLC, 32.6%; in the experiment on NCI-H460 lung, 1.25% (active); in the experiment with HOP-92 NSCLC, 6.24% (active); in the experiment with NCI-H522 lung it was -8.71% (active). In addition, the growth in the experiment on A549/ATCC NSCLC is 19%; in the experiment on 786-0 renal, 27.9%; with COLO 205 colon it was -24.1% (active); in the experiment with DU-145 prostate, -17.1% (active); in the experiment with K-562 leukemia, 10.6%; with MALME-3M melanoma, 11.2%. In addition, the growth was 21.8% in the experiment on MDA-MB-231 breast; 0.616% (active) in the experiment with RXF 393 renal; 32.2% with SF-268 CNS; 6.53% (active) with SF-295 CNS; 57.2% with UACC-257 melanoma; 17.2% with M14 melanoma.
Regarding `COc1ccc(Nc2ncccc2C(=O)NCc2cn(Cc3cccc(Oc4ccccc4)c3)nn2)c(OC)c1`, the growth with NCI-H226 lung was 73.5%; in the experiment with NCI-H322M lung, 56.1%; in the experiment with HOP-62 NSCLC, 41.7%; in the experiment with NCI-H460 lung, 7.15% (active); with HOP-92 NSCLC, 62%; in the experiment on NCI-H522 lung, 11.6%. The growth in the experiment with A549/ATCC NSCLC is 39%; in the experiment on 786-0 renal, 34%; in the experiment on COLO 205 colon, 4.54% (active); with DU-145 prostate, 4.02% (active); in the experiment with K-562 leukemia, 21.3%; with MALME-3M melanoma, 46.4%. Further, the growth is 23.9% with MDA-MB-231 breast; 6.03% (active) in the experiment on RXF 393 renal; 36.6% in the experiment on SF-268 CNS; 7.69% (active) in the experiment with SF-295 CNS; 5.94% (active) in the experiment on SF-539 CNS; 85.5% in the experiment with UACC-257 melanoma. For the same molecule, in the experiment on M14 melanoma, the growth is 14.2%.
In the case of `COc1cc2c(=O)n(C3CCCCCC3)c3c4cc[nH]c4ncc3c2cc1OC`, the growth was 43.9% in the experiment with NCI-H226 lung; 59% with HOP-62 NSCLC; 72.4% in the experiment on NCI-H460 lung; 59.1% in the experiment with HOP-92 NSCLC; 65.4% in the experiment on NCI-H522 lung; 79.7% in the experiment on A549/ATCC NSCLC. Besides, the growth was 90.2% in the experiment with 786-0 renal; 79.9% with COLO 205 colon; 78% in the experiment on DU-145 prostate; 16% with K-562 leukemia; 113% in the experiment on MALME-3M melanoma; 75.5% in the experiment with MDA-MB-231 breast. In addition, the growth is 37.7% with RXF 393 renal; 65.6% with SF-268 CNS; 69.7% with SF-295 CNS; 17.1% with SF-539 CNS; 109% in the experiment on UACC-257 melanoma; 92.6% in the experiment with M14 melanoma.
For the molecule `CC1=NC2=CC=CC3=NC(C(Cl)(Cl)Cl)=NC(=N1)N23`, the growth with NCI-H226 lung was 83.5%; in the experiment on NCI-H322M lung, 92.5%; in the experiment with HOP-62 NSCLC, 96.2%; in the experiment on NCI-H460 lung, 69.1%; with HOP-92 NSCLC, 118%; in the experiment on NCI-H522 lung, 54.9%. The growth is 80% in the experiment on A549/ATCC NSCLC; 88.7% in the experiment with 786-0 renal; 88.9% with COLO 205 colon; 50.4% in the experiment with DU-145 prostate; 80.2% with K-562 leukemia; 33.6% in the experiment on MALME-3M melanoma. Besides, the growth in the experiment with MDA-MB-231 breast was 81.3%; in the experiment with RXF 393 renal, 38%; in the experiment on SF-268 CNS, 78%; with SF-295 CNS, 95.6%; in the experiment on SF-539 CNS it was 88.9%; in the experiment with UACC-257 melanoma, 63.9%. Besides, the growth with M14 melanoma is 79.3%.
On to `CN(C)c1cccc2c(S(=O)(=O)/N=C(\N)Nc3nc4ccccc4s3)cccc12`, for which the growth in the experiment with NCI-H226 lung is 69.8%; in the experiment on NCI-H322M lung, 83.4%; in the experiment with HOP-62 NSCLC, 40.6%; with NCI-H460 lung, 30.3%; in the experiment on HOP-92 NSCLC it was 60.2%; in the experiment with NCI-H522 lung, 30.1%. Besides, the growth in the experiment on A549/ATCC NSCLC is 52.3%; in the experiment on 786-0 renal it was 77.6%; in the experiment on COLO 205 colon, 85.6%; in the experiment on DU-145 prostate it was 96%; in the experiment on K-562 leukemia it was 21.9%; with MALME-3M melanoma, 73.7%. In addition, the growth was 68.3% in the experiment on MDA-MB-231 breast; 54.6% in the experiment with RXF 393 renal; 69.7% with SF-268 CNS; 33.6% with SF-295 CNS; 52.4% in the experiment with SF-539 CNS; 78.3% with UACC-257 melanoma. The growth in the experiment on M14 melanoma was 45.3%.
Turning to `NC(=O)c1c(NC(=S)Nc2ccc(OC(F)(F)F)cc2)sc2c1CCC1(C2)OCCO1`, the growth is 92.9% in the experiment on NCI-H226 lung; 89.2% in the experiment on NCI-H322M lung; 99.9% with HOP-62 NSCLC; 96.3% in the experiment with HOP-92 NSCLC; 83% in the experiment with NCI-H522 lung; 97.3% in the experiment with A549/ATCC NSCLC. For the same molecule, the growth is 98.5% in the experiment on 786-0 renal; 108% in the experiment on COLO 205 colon; 112% with DU-145 prostate; 94.6% with K-562 leukemia; 109% in the experiment on MALME-3M melanoma; 98.9% in the experiment with MDA-MB-231 breast. Further, the growth is 116% with RXF 393 renal; 103% in the experiment on SF-268 CNS; 93.4% in the experiment with SF-295 CNS; 99% in the experiment with SF-539 CNS; 97.1% with UACC-257 melanoma; 97.2% in the experiment on M14 melanoma.
Regarding `CC(C)(C)OC(=O)NC(CSCc1ccccc1)C(=O)ON1C(=O)CCC1=O` (stereo not given), the growth in the experiment with NCI-H226 lung is 110%; in the experiment with NCI-H322M lung it was 131%; with HOP-62 NSCLC, 105%; with NCI-H460 lung, 111%; in the experiment with HOP-92 NSCLC it was 92.4%; with NCI-H522 lung, 91.5%. Besides, the growth with A549/ATCC NSCLC was 106%; in the experiment with 786-0 renal, 114%; in the experiment on COLO 205 colon it was 112%; in the experiment on DU-145 prostate it was 112%; in the experiment with K-562 leukemia it was 100%; in the experiment with MALME-3M melanoma it was 101%. Further, the growth in the experiment with MDA-MB-231 breast was 111%; in the experiment with RXF 393 renal it was 124%; with SF-268 CNS, 102%; in the experiment with SF-295 CNS, 124%; in the experiment on SF-539 CNS it was 99.5%; in the experiment with UACC-257 melanoma, 99.8%. Besides, the growth with M14 melanoma was 104%.

Values taken from PubChem BioAssay (NCI).
